# Results published in PubChem BioAssay (Tox21).
# Values without a mark were called inactive. The call rests on the fitted dose curve.
# Assay: qHTS assay to identify small molecule agonists of the sonic hedgehog signaling (Shh) pathway (AID 1259368);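 further: NIH/3T3-derived 3T3Gli1-Luc cells carrying a stable Gli1-driven firefly luciferase reporter; nearly all actives have a fitted effect of over 15% in size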
# Details: NIH/3T3 Gli1-Luc reporter, luciferase, 24 h; series mostly up to 92.4 µM; activity change: at the top concentration
# Text: National Center for Advancing Translational Sciences [NCATS]
# NIH Chemical Genomics Center [NCGC]
# U.S. Environmental Protection Agency [EPA]
# National Institutes of Environmental Health Sciences [NIEHS]
# National Toxicology Program [NTP]
# The sonic hedgehog (Shh) pathway is essential for normal embryonic development. Dysregulation of the Shh pathway can cause severe developmental defects in organs. Therefore chemicals that interfere with the pathway are potential developmental toxicants. A cell line designated 3T3Gli1-Luc (DMB/OARSA/CFSAN/FDA, Laurel, MD), a NIH/3T3 derived clone containing stably integrated Gli1-Luc reporter is used to detect chemical interference of the Shh pathway, by changes in the expression of the firefly Luc gene under the control of the Gli1 transcriptional response element. This cell line was used to screen Tox21 libraries for identifying and prioritizing the potential developmental toxicants that interfere Shh pathway.
# 3T3 Gli1-Luc cells were dispensed at 2,000 per well in 5uL of culture medium into white solid bottom 1536-well plates (Greiner Bio-One, Monroe, NC) using a Multidrop Combi (Thermo Scientific, Waltham, MA) dispenser. The assay plates were incubated at 37 C and 5% CO2 for 4hr, and then 23nL of compounds dissolved in DMSO and positive control were transferred using a Pintool station (Wako, San Diego, CA). The assay plates were incubated at 37C and 5% CO2 for 24hr. For luciferase read, 4uL of Amplite Luciferase reporter gene assay reagent (AAT Bioquest, Inc. Sunnyvale, CA) was added to each well of the assay plates using Flying Reagent Dispenser (FRD, Aurora Discovery, San Diego, CA) and incubated at room temperature for 30min. The luminescence signal was measured using a ViewLux plate reader (Perkin Elmer, Shelton, CT).
# On the % scale 0 is the no-effect control and ±100 the full control effect.
row,Compound,activity change
1,CC(C(=O)O)c1ccc2c(c1)Cc1cccnc1O2 (stereo not given),"-0.289% [at 42.5 µM, active compounds read high]"
2,CCC(C)C1N=C(C)C(C)S1 (stereo not given),0.0431%
3,CC(C)(C(=O)O)c1ccc(C(O)CCCN2CCC(C(O)(c3ccccc3)c3ccccc3)CC2)cc1 (stereo not given),"1.05% [at 42.5 µM, active compounds read high]"
4,CCCC(=O)OCc1ccccc1,-0.0939%
5,COc1cc(C)c(Cc2cnc(N)nc2N)cc1OC,"-2.49% [at 42.5 µM, active compounds read high]"
6,Clc1cc(Cl)c2c(c1)N=C1CCCCCN1C2,"11.4% [at 42.5 µM, active compounds read high]"
7,CCOc1cc(OCC)c(C(C)=O)cc1OCC,0.315%
8,COc1ccc(/C(C)=C/C(=O)O)c(OC)c1,"0.0601% [at 42.5 µM, active compounds read high]"
9,Cc1c(Nc2ncccc2C(=O)O)cccc1C(F)(F)F,"0.423% [at 42.5 µM, active compounds read high]"
10,O=C(O)CCc1nc2ccccc2[nH]1,"-0.116% [at 42.5 µM, active compounds read high]"
11,C[C@H](CN1CCCC1)C(=O)c1ccc(C(F)(F)F)cc1,"-0.179% [at 42.5 µM, active compounds read high]"
12,COc1ccc(CN(CCN(C)C)c2ncccn2)cc1,"0.237% [at 42.5 µM, active compounds read high]"
13,N#CCCCC(C#N)CCC#N (stereo not given),-1.2%
14,CC1=C(C)C(=O)C(C(CCCCCC(=O)O)c2ccccc2)=C(C)C1=O (stereo not given),"-0.0796% [at 42.5 µM, active compounds read high]"
15,Cc1c(N=C=O)cccc1N=C=O,2.75%
16,O=C(O)c1ccc(O)c(O)c1,5.93%
17,O=C1CCCN1CCO,-3.46%
18,CO[C@@H]1COCC[C@@H]1N[C@@H]1CC[C@@](C(=O)N2CCc3ncc(C(F)(F)F)cc3C2)(C(C)C)C1,0.773%
19,CCCC(=O)OCCC(C)C,0.9%
20,O=C(O)c1cccnc1Nc1cccc(C(F)(F)F)c1,"1.33% [at 42.5 µM, active compounds read high]"

row,Compound,activity change
1,CCOc1ccccc1O,-0.0566%
2,O=C(O)c1cc(C(=O)O)c(C(=O)O)cc1C(=O)O,0.319%
3,C1=COCCC1,0.796%
4,C/C(=C\C(C)CC(C)CC(C)C)C1CC(=O)OC1=O (stereo not given),-0.75%
5,CC(Cc1ccccc1)(NC(=O)CN)c1ccccc1 (stereo not given),"0.194% [at 42.5 µM, active compounds read high]"
6,CCOCCn1c(N2CCCN(C)CC2)nc2ccccc21,"1.54% [at 42.5 µM, active compounds read high]"
7,CC(C)=CCCC(C)C=O (stereo not given),-0.559%
8,FC1(F)C(F)(F)C(F)(F)C2(F)C(F)(C1(F)F)C(F)(F)C(F)(F)C1(F)C(F)(F)C(F)(F)C(F)(F)C(F)(F)C12F (stereo not given),0.829%
9,CCC(CC)C(=O)O,-0.411%
10,O=c1[nH][nH]c2ccccc12,-2.6%
11,Cc1cccc(C)c1NC(=O)CN1CCCC1,"-0.899% [at 42.5 µM, active compounds read high]"
12,CS(C)=O,-2.79%
13,O=C1C=CCCC1,0.0853%
14,Cc1cc(N)n(-c2ccccc2)n1,1.89%
15,CCCCC(CC)COCCC#N (stereo not given),0.253%
16,CC/C=C/CCO,-3%
17,FC(F)(Cl)C(F)(Cl)Cl,-0.375%
18,Cc1ccc(NC=O)c(C)c1,-0.571%
19,O=C(c1ccco1)N1CCNCC1,"0.0673% [at 42.5 µM, active compounds read high]"
20,O=C(O)c1cccc(C(=O)O)c1C(=O)O,-0.103%
